# About 9,100 (2.8%) of roughly 320,000 compounds were called active. Roughly 3% stayed inconclusive and do not appear here. The list comes from a sample in which actives are over-represented; it also holds similar structures and randomly drawn compounds. Values without a mark were called inactive. The call rests on the fitted dose curve; in most records, active means well fitted activation curve with a large enough effect; inconclusive means small, poorly fitted or top-dose-only effect; inactive means no such curve, though single readings can be large or run the other way.
# Assay: qHTS Assay for Rab9 Promoter Activators; further: nearly all actives have a fitted effect of over 60% in size; on activation, negative = inhibition: % of control where 0% means no effect
# Conditions: Huh7 Rab9 promoter-luciferase reporter, luminescence, 24 h; series mostly up to 9.22 µM; activation, negative = inhibition: at the top concentration
# Excerpt: NIH Chemical Genomics Center [NCGC] NIH Molecular Libraries Probe Production centers Network [MLPCN] MLPCN Grant: MH089537-01 Assay Submitter (PI): Yiannis A. Ioannou NCGC Assay Overview: Niemann Pick Type C (NPC) is a rare neurodegenerative lipidosis that is characterized by lipid storage in the endosomal/lysosomal system. Treatment modalities for this devastating disease are currently non-existent due to the severe obstacles associated with accessing the central nervous system with proteins or genes (Ioannou, 2000). We have developed a new paradigm, termed "Orphan Receptor Bypass Therapy" (ORByT), to address these disorders. This paradigm posits the existence of endogenous "suppressor" proteins whose expression can dramatically improve LSD pathogenesis. The goal is the identification/discovery of small chemical compounds that can modulate the expression of these proteins and provide a new treatment modality for these devastating disorders. One such protein whose overexpression reverses aspects of the NPC phenotype is Rab9. We have developed and optimized a cell based luciferase reporter assay in 1536 well format for the identification of up-regulators of the Rab9 promoter.
# The Rab9 promoter is cloned in front of the luciferase reporter gene, therefore […] promoter activation results in luciferase expression. Frozen stock of the Rab9 promoter transfected Huh7 cells were obtained from the laboratory of Dr. Yiannis Ioannou (The Mount Sinai School of Medicine, New York, NY). Cells were propagated and maintained at NCGC in medium containing RPMI-1640 supplemented with 10% FBS, 2mM L-glutamine, and 50ug/ml penicillin/streptomycin. Cells were harvested in and plated for assays in OP-MEM I reduced-serum medium supplemented with 10% FBS. The Amplite luciferase reporter gene assay kit was purchased from ABD Bioquest and prepared/stored according to manufacturers recommendations. qHTS Assay Setup: 1.Dispensed 5ul of Huh7 cells stably expressing Rab9-luciferase at a density of 1500 cells per well 1536-well plates. 2.Incubate cells at 37C, 5% CO2, and 95% humidity for 2 hours. 3.Transferred 23nl per well of compound in DMSO solution. 4.Incubated at 37C, 5% CO2, and 95% humidity for 24 hours. 5.Dispensed 3ul per well of Amplite reagent(ABD Bioquest) per well. 6.Incubate at ambient for 10 minutes. 7.Read using the luminescence protocol on the ViewLux plate reader (Perkin Elmer).
# Potency means the concentration at half of the fitted maximal effect.
SMILES,"activation, negative = inhibition",Potency
COc1ccc(-c2csc(Nc3ccccn3)n2)cc1,,282 nM (active)
CCCC[C@]12Cc3cc(OC)c(OC)cc3C(O1)C1=C(CC3(CCCCC3)OC1=O)O2,-3.75% [at 1.84 µM],
COC(=O)c1sc(NC(=O)COC(=O)C2CCC2)c(C(=O)OC)c1C,1.11%,
COc1ccc(CNC(=O)COC(=O)CCS(=O)(=O)c2ccc(C)cc2)cc1OC,-2.72%,
CN(C1CCS(=O)(=O)C1)S(=O)(=O)c1ccc2ccccc2c1 (configuration not stated),0.342%,
Cc1cc(C)cc(NC(=O)N2CCCCCCC2)c1,-4.2%,
CCc1ccccc1NC(=O)CSc1nnc(-c2ccncc2)o1,-3.31%,
O=C(Nc1ccc2sc3ccccc3c(=O)c2c1)c1ccccc1Cl,,2820 nM (active)
O=C(c1cc2ccccc2o1)N1CCN(S(=O)(=O)c2ccc(Cl)s2)CC1,-5.02%,
CN(C(=O)CSc1nnc(-c2ccc(C(C)(C)C)cc2)n1C)C1CCS(=O)(=O)C1 (configuration not stated),1.79%,
O=C(N/N=C/c1c[nH]c2ccccc12)c1cc2ccccc2o1,-3.56%,
CCCNC(=O)c1ccc(Cl)c(Cl)c1,-0.125%,
COc1ccc(-c2nc3n(c2Br)CCC3)cc1,,2510 nM (active)
Cc1ccc(S(=O)(=O)N(C)C)cc1NC(=O)CN1c2cccc3cccc(c23)S1(=O)=O,11%,
COc1ccccc1C(=O)Nc1ccc(C)c(S(=O)(=O)N2CCCCC2)c1,-2.68%,
O=[N+]([O-])c1cccc(/C=N/Nc2ncc(Br)cn2)c1,,2820 nM (active)
Cc1ccnc(Nc2nc3ccccc3s2)n1,,1410 nM (active)
C=C1CCC(N(O)c2cc(C)on2)C(=C)CCC2C1CC2(C)C (configuration not stated),-1.42%,
Cc1ccc(NC(=O)CN(C)CC(=O)Nc2cccc(F)c2)cc1[N+](=O)[O-],-18.7%,
COc1ccc(CCC(=O)N2CCN(S(=O)(=O)c3ccc(OC)cc3)CC2)cc1,-3.76%,
Cc1cccc(NC(=O)/C=C/c2ccc3c(c2)OCO3)n1,,562 nM (active)
Cc1ccc(CSc2ccc(S(=O)(=O)N3CCCCC3)cn2)cc1,-3.41%,

SMILES,"activation, negative = inhibition",Potency
O=C(c1cn(-c2ccccc2)nc1-c1cccnc1)N1CCN(S(=O)(=O)c2ccccc2F)CC1,0.673%,
COc1ccc(Cc2nnc(NC(=O)c3ccc(OC)cc3OC)s2)cc1,28.2%,
COc1ccccc1/C=C/C(=O)OCC(=O)NC1CCCCCC1,-1.16%,
CCCCSc1nc2ccccc2[nH]1,,2000 nM (active)
O=C(NNc1ncnc2c1cnn2-c1ccccc1)c1ccco1,-4.14%,
O=C(CSc1n[nH]c(-c2cccs2)n1)N1CCCCC1,17.7%,
COc1ccc([C@H]2CC(=O)C=C(c3ccc(C)cc3)C2)cc1,-4.22%,
COC(=O)c1ccc(/C=N/N2C(C)CCCC2C)cc1 (configuration not stated),,2240 nM (active)
O=C(COC(=O)CCCN1C(=O)c2cccc3cccc(c23)C1=O)NC1CCS(=O)(=O)C1 (configuration not stated),-1.11%,
COc1ccc([C@H]2CC(=O)C=C(/C=C/c3ccccc3)C2)cc1,29.8%,
CC(c1ccccn1)N(C)C(=O)c1ccc2nc(Cc3cccc(Cl)c3)oc2c1 (configuration not stated),,3980 nM (active)
CS(=O)(=O)c1ccc2nc(NC(=O)C3CCCCC3)sc2c1,14.4%,
CCN(c1ccccc1)S(=O)(=O)c1ccc(OCC(=O)N2CCCC2)cc1,1.98%,
CC(=O)NC12CC3CC(C1)CC(C(=O)N1CCN(S(=O)(=O)c4cccs4)CC1)(C3)C2,-2.99%,
CCOc1ncccc1C(=O)OCC(=O)N1c2ccccc2CC1C (configuration not stated),0.841%,
CC1CCN(C(=O)/C(=C\c2ccccc2F)NC(=O)c2ccccc2)CC1,-2.18%,
Cc1ccc(C(=O)COc2cccc(NC(=O)c3ccco3)c2)cc1,-4.08%,
COc1ccccc1C(=O)NCCC(=O)NC1=NCCS1,0.791%,
O=S(=O)(Nc1cc(Cl)ccc1N1CCOCC1)c1ccccc1Cl,-2.12%,
Cc1cccc(NC(=O)Nc2cccc(Oc3c(F)c(F)c(F)c(F)c3F)c2)c1,-10.1%,
O=C(NCCc1nnc2ccc(SCC(=O)N3CCOCC3)nn12)c1ccccc1,-2.16%,
COc1ccc(C(=O)N2CCN(c3ncccn3)CC2)cc1S(=O)(=O)N1CCOCC1,-2.99%,

SMILES,"activation, negative = inhibition",Potency
CC(=O)c1c(C)[nH]c(C(=O)OCC(=O)Nc2c(C)cccc2C)c1C,-11.3%,
COc1ccc(C(=O)OC(C)C(=O)NC2CCCC2)cc1S(=O)(=O)N1CCOCC1 (configuration not stated),-1.33%,
Cc1cccc(-c2oc3ccc(-c4ccc5c(c4)OCO5)cc3c2C#Cc2cncn2C)c1,-5.09%,
Cc1ccc(SCC(=O)Nc2ccc3c(c2)OCCO3)cc1,,3160 nM (active)
CCOc1c(Nc2cccc(Cl)c2)c(=O)c1=O,-5.39%,
CCC1=NN2C(=N)/C(=C/c3cc(C)n(-c4ccccc4)c3C)C(=O)N=C2S1,-0.946%,
CCCCN(C(=O)C1=NN(c2cc(C)ccc2C)C(=O)CC1)c1c(N)n(CCC)c(=O)[nH]c1=O,0.441%,
Cc1cc(C)cc(OCC(=O)OCC(=O)NC2CCCC2)c1,0.384%,
O=C(NNC(=O)c1cc(S(=O)(=O)N2CCCCC2)ccc1Cl)c1ccccc1O,1.25%,
O=C(COC(=O)c1cc(=O)[nH]c2ccccc12)NCc1cccc(Cl)c1,1.13%,
O=C(c1c(F)cccc1F)N1CCN(S(=O)(=O)c2ccc3c(c2)OCCO3)CC1,-0.698%,
Cc1cccc(OCCC(=O)OCc2csc(CC(=O)Nc3ccccc3C)n2)c1,-2.11%,
CCOc1ccc(C(=O)CCC(=O)NC2=NCCS2)cc1,0.981%,
O=C(Nc1ccccc1N1CCOCC1)c1ccncc1,-3.82%,
CCN(CC(=O)NCc1ccc(Cl)cc1)C(=O)c1c(C)noc1C,-2.5%,
c1ccc2c(c1)CSc1sccc1C2=C1CCNCC1,-7.46%,
O=C(Nc1ncccc1O)c1ccc(C(=O)c2ccccc2)cc1,,4470 nM (active)
O=C(NCC(=O)N1CCCCCCC1)c1ccccc1Cl,19.2%,
Cc1cnc(C(=O)OCC(=O)N2CCc3ccccc32)cn1,5.77%,
CCS(=O)(=O)C1=NSC2=NC(=O)/C(=C\c3cc(C)n(-c4cccc(OC)c4)c3C)C(=N)N21,11.3%,
Cc1nc2ccc(NC(=O)C3CCCCC3)cc2s1,24.9%,
CCC(C)NC(=O)CCCc1ccccc1 (configuration not stated),15.2%,

SMILES,"activation, negative = inhibition",Potency
C=CC(=O)OCCOCCOCCOCCOC(=O)C=C,1.04%,
CCn1ccnc1CN(C)C(=O)c1cc(COc2ccc(-n3cncn3)cc2)on1,-0.6%,
CC(C)c1ccc(S(=O)(=O)N2CCN(C(C)C(=O)NC3CCCC3)CC2)cc1 (configuration not stated),-5.78%,
COC(=O)c1cn(CC(=O)NCc2cccs2)c2ccccc12,,3550 nM (active)
CCOc1ccc(S(=O)(=O)NCCC(=O)NCC2CCCO2)cc1 (configuration not stated),-7.38%,
O=[N+]([O-])c1ccc2oc(-c3cccc(O)c3)nc2c1,,3160 nM (active)
COc1cccc(-c2cc(C(=O)N3CCN(c4ccccc4OC)CC3)no2)c1,0.153%,
Cc1ccc(C(=O)NNc2ncnc3ccccc23)cc1,,3980 nM (active)
CCCCNC(=O)C(=O)c1ccccc1NC(C)=O,5.62%,
CCC(=O)NC(=Nc1nc2ccccc2s1)NC(=O)CC,,3550 nM (active)
Cc1c(Br)c([N+](=O)[O-])nn1CC(=O)N1CCN(Cc2ccccc2)CC1,-0.94%,
CCOc1ncccc1C(=O)Nc1ccc(S(=O)(=O)Nc2nc(C)cc(C)n2)cc1,-2.54%,
CC(=O)c1c(C)[nH]c(C(=O)COc2ccc3c(C)cc(=O)oc3c2)c1C,-9.12%,
Cc1cc(C)c2nc(SCC(=O)N(C)C3CCS(=O)(=O)C3)cc(C)c2c1 (configuration not stated),-3.36%,
CCC(CC)c1nnc(NC(=O)C2=COCCO2)s1,29%,
N#Cc1nc(-c2cccc3ccccc23)oc1N,-15.2%,
Cc1nonc1NC(=O)c1oc2ccccc2c1C,27.1%,
O=C(COc1cccc(-n2cnnn2)c1)NCCC1=CCCCC1,-3.87%,
CC1(C)NC(=O)N(CC(=O)N2CCN(S(=O)(=O)c3ccccc3F)CC2)C1=O,-3.99%,
O=C(/C=C/c1ccc2c(c1)OCO2)NCc1cn2cc(Cl)ccc2n1,-1.87%,
O=C(NCc1cccnc1)c1nc(-c2cccs2)no1,7.62%,
O=C(NNC(=O)c1ccc(-n2cncn2)c([N+](=O)[O-])c1)c1ccccc1,-1.36%,

SMILES,"activation, negative = inhibition",Potency
Cc1ccc(C(=O)CSc2nc3ccccc3c(=O)n2N)o1,,3550 nM (active)
CN(Cc1cccnc1)C(=O)c1cc(COc2ccc3ncccc3c2)on1,-26.6%,
Cc1noc(C)c1CCC(=O)N1CCCC(CO)(Cc2ccccc2)C1 (configuration not stated),,3550 nM (active)
Cc1cccc(-n2ncc(Cl)c(Cl)c2=O)c1,-53.7%,
COc1cc(SC)ccc1C(=O)Nc1cc(C)ccn1,,3550 nM (active)
CN(C(=O)CSc1nnc(C2CC2)n1C)C1CCCc2ccccc21 (configuration not stated),-6.33%,
O=C(/C=C/c1ccc(Cl)cc1)Nc1ccc(S(=O)(=O)Nc2ncccn2)cc1,-0.0735%,
CCc1ccc(NC(=O)Cn2nnc(C(=O)NCc3ccc4c(c3)OCO4)c2N)cc1,-9.68%,
Cc1cc(/C=C2/C(=N)N3C(=NC2=O)SN=C3S(C)(=O)=O)c(C)n1-c1ccccc1,,3550 nM (active)
CCOC(=O)c1ccc(NC(=S)Nc2cc(C)cc(C)n2)cc1,8.83%,
Cc1c(NC(=O)CSCc2ccccc2)cccc1C(=O)O,2.13%,
CC(NC(=O)COC(=O)c1cc(=O)[nH]c2ccccc12)c1ccccc1 (configuration not stated),-0.707%,
COc1ccc(CCNC(=O)COC(=O)c2cc(=O)c3ccccc3o2)cc1,1.25%,
CCOc1ccc2oc(C(=O)N(CC)CC(=O)Nc3ccc(NC(C)=O)cc3)c(C)c2c1,-1.55%,
O=C(OCC(=O)N1CCOCC1)c1ccc2ccccc2c1,23.1%,
CC/C(Cc1ccccc1)=N/NC(=O)CCn1nnc2ccccc21,7.82%,
Cc1nn(-c2ccc([N+](=O)[O-])cc2)c(N)c1-c1ccccc1,,1260 nM (active)
O=C(CCc1ccccc1)NNc1ccc(F)cc1,-0.275%,
O=C(c1cc(-c2ccc(O)cc2)on1)N1CCOCC1,,1120 nM (active)

# — PubChem BioAssay AID485297 (National Center for Advancing Translational Sciences (NCATS), 2010)
